Most compounds without a hit are left out; they make up all but 2.8% or so of the library.
SNCA expr inhib: reduces expression of the alpha-synuclein gene; actives 0.17% (n = 140,000); HEK-293 SNCA-luciferase knock-in, luminescence, 24 h; AID 1671194; Potency, µM (doses to about 57.2 µM), most hits filed as inhibitors; further: nearly all actives have a fitted effect of over 45% in size
KDM5B inhibitor: blocks human KDM5B histone demethylase activity. KDM5B demethylase, FDH-coupled NADH fluorescence (FDH is formaldehyde dehydrogenase). Q9UGL1. actives 2.6% (n = 220,000). Potency, µM (highest dose often 57.7 µM), most hits filed as inhibitors; further: nearly all actives have a fitted effect of over 70% in size
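Inhibition is measured as reduced NADH fluorescence generation from FDH coupling to formaldehyde release. Truncated KDM5BΔAP at 200 nM final acts on H3K4me3 peptide (12.5 µM in substrate mix) in pH 7.5 HEPES buffer with Tween-20, 30 min, room temperature.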
SNCA viab count: counter-screen for SNCA expression inhibitors: cell viability | HEK-293-SNCA-luc viability, GF-AFC fluorescence, 24 h | Potency, µM (titrated, usually from 57.1 µM), usual class: cytotoxic | actives 0.12% (n = 150,000); further: nearly all actives have a fitted effect of over 30% in size
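Cytotoxicity counterscreen: after 24 h compound treatment of genome-edited SNCA-luciferase HEK-293 cells, live-cell protease substrate GF-AFC read by fluorescence after 30 min; activity scaled between DMSO (0%) and medium-only (-100%), curves Hill-fitted.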
IP6K1 inhibitor: blocks human inositol hexakisphosphate kinase 1; AID 1645851; actives 0.81% (n = 140,000); Q92551; IP6K1 kinase, ADP-Glo luminescence, 2 h; stronger effect = lower value; activity change, % (series mostly up to about 58 µM); in the data active means activity change below about -25%
Target sequence (Q92551 whole entry, looked up): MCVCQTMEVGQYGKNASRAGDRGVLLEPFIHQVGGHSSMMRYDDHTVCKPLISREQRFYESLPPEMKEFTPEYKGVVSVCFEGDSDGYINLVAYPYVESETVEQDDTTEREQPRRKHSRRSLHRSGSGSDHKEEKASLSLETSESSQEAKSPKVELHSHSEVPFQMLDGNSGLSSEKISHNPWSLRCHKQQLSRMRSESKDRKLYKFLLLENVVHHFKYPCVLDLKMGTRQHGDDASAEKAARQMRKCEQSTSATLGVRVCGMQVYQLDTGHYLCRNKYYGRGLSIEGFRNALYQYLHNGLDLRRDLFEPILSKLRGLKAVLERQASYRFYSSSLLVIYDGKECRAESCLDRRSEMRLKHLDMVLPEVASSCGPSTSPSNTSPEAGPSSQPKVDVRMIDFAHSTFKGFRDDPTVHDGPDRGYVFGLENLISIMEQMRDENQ
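ADP-Glo luminescence measures ADP made by human IP6K1 during a 2 h RT reaction with ATP/IP6 (mix at 1.3 mM/130 uM); top library doses 57.5 and 19.1 uM final.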
Each line names hits and unclear results; the compound was inactive in the other large screens; ! = a repeat was not active. Unless noted, the call rests on the fitted dose curve; in most records, active means well fitted curve in the direction sought with a large enough effect; inconclusive means small, poorly fitted or top-dose-only effect, or another doubt; inactive means no such curve, though single readings can be large; an effect the other way counts as inactive or inconclusive.

COc1cccc(-c2cc3c(=O)n(CCNC(=O)c4c(F)cccc4F)ccn3n2)c1	KDM5B inhibitor inconclusive
O=C(C1CC1)N1CCCC(c2nn(-c3ccccn3)c(=O)[nH]2)C1 (stereo unspecified)	none (no result: KDM5B inhibitor)
Cc1cccc(-n2nc(-c3c(C)nc4scc(CC(=O)NC(C)C)n4c3=O)cc2C)c1	KDM5B inhibitor inconclusive
C[C@]12CC[C@@H]3c4ccc(O[C@@H]5O[C@H](C(=O)O)[C@@H](O)[C@H](O)[C@H]5O)cc4CC[C@H]3[C@@H]1CCC2=O	none (no result: SNCA expr inhib, KDM5B inhibitor)
COCCCNC(=O)c1cc2c(=O)[nH]c(-c3ccccc3)cn2n1	KDM5B inhibitor 25.1µM
CC(=O)N1CCCC2(C1)CN(C)c1ccc(C(=O)NCC(F)(F)F)cc12 (stereo unspecified)	KDM5B inhibitor inconclusive
c1cc(-c2noc([C@@H]3Cc4nc[nH]c4CN3CC3CCCCC3)n2)ccn1	KDM5B inhibitor 35.5µM
COC1CCN(C(=O)Cc2c[nH]c3ncc(-c4ccccc4)cc23)CC1	KDM5B inhibitor 40µM
CCN(C(=O)c1oc2c(c1C)C(=O)CC(C)(C)C2)c1ccccc1	none (no result: SNCA expr inhib, SNCA viab count, IP6K1 inhibitor)
O=C(NCc1ccccc1)C1(CCO)CCN(c2ncccn2)C1 (stereo unspecified)	KDM5B inhibitor 28µM
COc1ccc(Cc2nc3nccc(-c4ccc(OC)cc4F)n3n2)cc1	KDM5B inhibitor 28.2µM
O=C(NC1CCNCC1)c1cc(C2CC2)nc2onc(C3CCNC3)c12 (stereo unspecified)	KDM5B inhibitor 79µM
O=C(c1cc(F)ccc1Cl)N1CCN(c2cc(-c3ccccc3)[nH]n2)CC1	none
C#CCN[C@H]1C[C@@H]2c3[nH]c4ccccc4c3C[C@@H](C(=O)OC)N2[C@H](c2ccc(F)cc2)C1	SNCA expr inhib inconclusive, KDM5B inhibitor 40µM, SNCA viab count inconclusive
C=CCNC(=O)CC1COc2ccc(C(=O)NCCOC)cc2N1C (stereo unspecified)	KDM5B inhibitor 28µM
Cc1cn2c(=O)cc(CN3CC[C@@](C)(O)[C@@H](O)C3)nc2s1	KDM5B inhibitor 32µM
O=S(=O)(c1ccc2nc(NC3CCCCC3)ccc2c1)N1CCCC1	none (no result: SNCA expr inhib, SNCA viab count, IP6K1 inhibitor)
Cc1ccccc1C(=O)N1CCCC2(C1)Nc1cccnc1NC2=NC1CCCC1 (stereo unspecified)	KDM5B inhibitor 16µM
CCN(CC)C(=O)c1cc2c(s1)CCC(C(=O)N1CCN(c3ccccc3)CC1)C2 (stereo unspecified)	none
CNC(=O)c1c(F)cccc1Nc1nc(Nc2cc3c(cc2OC)CCN3C(=O)CN(C)C)nc2[nH]ccc12	SNCA expr inhib 14µM (no result: KDM5B inhibitor)
CCO[C@H]1C[C@@H](O)C12CCN(C(=O)c1cc3nc(C)cc(C)n3n1)CC2	KDM5B inhibitor 28µM
NC(=O)c1cccc(-c2cc3c(cn2)CN(Cc2ccncc2)CCN3)c1	KDM5B inhibitor inconclusive
Cn1nccc1C(=O)NCC1Cn2cccc2CN1Cc1ccccc1 (stereo unspecified)	KDM5B inhibitor 22µM
COc1ccc(CC(=O)Nc2ccc3ncnc(N4CCCC4)c3c2)c(Cl)c1	KDM5B inhibitor inconclusive
Cc1oc2cc(OCC(=O)NC(C)(C)C)ccc2c(=O)c1-c1ccc(Cl)cc1	none (no result: SNCA expr inhib, SNCA viab count, IP6K1 inhibitor)
CC[C@@H]1C(=O)N(C)c2cnc(Nc3ccc(C(=O)NC4CCC(N5CCN(CC6CC6)CC5)CC4)cc3OC)nc2N1C(C)C (stereo partly specified)	SNCA viab count 30µM! (no result: KDM5B inhibitor)
COc1nc2nc(CC3CC3)n(C)c2cc1-c1ccnc(C)c1	KDM5B inhibitor 39.8µM
Cn1c(C(=O)NC2CCN(Cc3ccccc3)CC2)cc2c1CCN(Cc1ccccc1)C2	KDM5B inhibitor 20µM
CC1=C[C@@H](CO)[C@H](C(C)C)C[C@H]1Cc1nnc(-c2ccc(N(C)C)cc2)o1	KDM5B inhibitor 31.6µM
COc1ccccc1-c1nc(C(=O)N2CCN(c3ncccn3)CC2)n2ccccc12	SNCA expr inhib inconclusive, KDM5B inhibitor inconclusive
O=C(NC1CCOCC1)c1ccc2c(c1)C1(CCN(CC3CC3)C1)CN2Cc1ccccc1 (stereo unspecified)	KDM5B inhibitor 28µM
CCC1c2nccn2CCCN1C(=O)COc1ccc(Cl)cc1C (stereo unspecified)	none
COc1cc(F)ccc1-c1cc(C(=O)NCc2cccnc2)c2c(c1)N(C)CCO2	KDM5B inhibitor 28.2µM
Cc1ccc(C(=O)NC2CCCN(c3ccc(C(F)(F)F)cn3)C2)cn1 (stereo unspecified)	none (no result: SNCA expr inhib, SNCA viab count, IP6K1 inhibitor)
CCC(c1cccs1)N1C(=O)[C@H]2CN(S(=O)(=O)c3ccccc3)C[C@H]2C1=O (stereo partly specified)	none
COc1ccc(CNC(=O)CC2Sc3ccccc3NC2=O)cc1OC (stereo unspecified)	none (no result: SNCA expr inhib, SNCA viab count, IP6K1 inhibitor)
COc1cccc(CNC(=O)CCNc2cnc3cnccn23)c1	KDM5B inhibitor 20µM, SNCA viab count inconclusive
CC(=O)c1ccc(NC(=O)COc2nc(C)c3c(c2C#N)CCCC3)cc1	none (no result: SNCA expr inhib, SNCA viab count, IP6K1 inhibitor)
COc1nc2nc(CCc3ccccc3)n(C)c2cc1-c1ccnc(C)c1	KDM5B inhibitor 39.8µM
CCNC(=O)c1ccc2c(c1)C1(CCCN(C)C1)CN2C (stereo unspecified)	KDM5B inhibitor 31.6µM
COc1ccccc1C(=O)N1CC(N2C(=O)c3c(c(C)nn3-c3ccccc3)C2C)C1 (stereo unspecified)	none (no result: SNCA expr inhib, KDM5B inhibitor, SNCA viab count)
COc1ccc(OC)c(CN2CCCn3nc(C)c(-c4ccccc4C(C)C)c32)c1	SNCA expr inhib inconclusive, KDM5B inhibitor inconclusive
CN(C)c1ccc(C(=O)NNC(=O)c2ccccc2F)cc1	none (no result: SNCA expr inhib, SNCA viab count, IP6K1 inhibitor)
Cc1cc(C)cc(C(=O)NCc2nnc3c(-c4nc(C(C)C)no4)cccn23)c1	KDM5B inhibitor 22µM
COc1ccccc1NC(=O)C1=C(C)Nc2nc(SC)nn2C1c1cccc(C)c1 (stereo unspecified)	none (no result: SNCA expr inhib, SNCA viab count, IP6K1 inhibitor)
O=C(C1CCCN1C(=O)Cc1ccc(F)cc1)N1CCC(c2nc3ccncc3[nH]2)C1 (stereo unspecified)	none (no result: KDM5B inhibitor)
CCN(CC)Cc1ccc2c(c1)CN(C(=O)Nc1cccc(F)c1)CCO2	none
CC(C)c1noc(-c2ccn3c(CNC(=O)Cc4ccccc4Cl)nnc3c2)n1	KDM5B inhibitor 16µM
O=C(c1ccc(F)cc1)N1CCCC(c2nc(-c3ccc(F)cc3)no2)C1 (stereo unspecified)	none (no result: SNCA expr inhib, KDM5B inhibitor)
CC(C)c1noc(-c2cccn3c(CNC(=O)c4ccncc4)nnc23)n1	KDM5B inhibitor inconclusive
O=C(c1ccncc1)N1CCCCCC1CN1CCCC1 (stereo unspecified)	none
CC1CN(c2cccc(Cl)c2)C(=O)CN1C(=O)c1ccc2n[nH]nc2c1 (stereo unspecified)	none
CC(C)c1noc(-c2cccn3c(CNC(=O)C(C)c4ccccc4)nnc23)n1 (stereo unspecified)	KDM5B inhibitor 14.1µM
O=C(CCn1c2c(c3ccccc31)CCCC2)N1CCc2nc3cc[nH]n3c(=O)c2C1	none
O=C(CCc1ccccc1)NCC1CCCO1 (stereo unspecified)	none (no result: SNCA expr inhib, SNCA viab count, IP6K1 inhibitor)
O=C(c1nc(-c2ccc(F)cc2)c2cnccn12)N1CCCC1	KDM5B inhibitor 32µM
COc1cccc(CN2CCCCCNC(=O)[C@@H]3CCC[C@@H]32)c1	KDM5B inhibitor 20µM
Cc1ccccc1C(=O)NCc1nnc2c(-c3nc(C(C)C)no3)cccn12	KDM5B inhibitor inconclusive
Cc1ccnc(NCCNC(=O)C2CCC(=O)N(CC3CCCCC3)C2)c1 (stereo unspecified)	KDM5B inhibitor 28.2µM
COCCN1CCC2(C1)CN(C)c1ccc(C(=O)Nc3ccc(F)cc3)cc12 (stereo unspecified)	KDM5B inhibitor inconclusive
COc1ccc(-c2noc(-c3nc(Cc4cccc(F)c4)no3)n2)cc1OC	KDM5B inhibitor 25µM
COc1ccc2[nH]c(=O)c(CN3CCOC(CN)C3)cc2c1 (stereo unspecified)	KDM5B inhibitor 25.1µM
O=C1[C@H]2CC[C@H](CN(Cc3cccc(N4CCOCC4)c3)C2)N1CC1CCC1	none
CN1CCN(C(=O)c2ccc(-c3ccc(N4CCSCC4)nc3)cc2)CC1	KDM5B inhibitor 28µM

Assay outcomes as filed in PubChem.
